Test results as given in the supplement of paper PMC12645437, “Orthogonal IMiD-Degron Pairs Induce Selective Protein Degradation in Cells” (ACS Chemical Biology, 2025).
The full ranking holds about 8,300 sequences; the median of “log2 fold change of degron read counts, EGFP-low vs EGFP+ sorted cells (limma voom), compound-induced degradation” is about -1.1, and the highest 2% start at about 3.2. The list comes from a sample in which the highest values are over-represented; it also holds similar and randomly drawn sequences.

T1: CRBN, Q96SW2
T1 chain: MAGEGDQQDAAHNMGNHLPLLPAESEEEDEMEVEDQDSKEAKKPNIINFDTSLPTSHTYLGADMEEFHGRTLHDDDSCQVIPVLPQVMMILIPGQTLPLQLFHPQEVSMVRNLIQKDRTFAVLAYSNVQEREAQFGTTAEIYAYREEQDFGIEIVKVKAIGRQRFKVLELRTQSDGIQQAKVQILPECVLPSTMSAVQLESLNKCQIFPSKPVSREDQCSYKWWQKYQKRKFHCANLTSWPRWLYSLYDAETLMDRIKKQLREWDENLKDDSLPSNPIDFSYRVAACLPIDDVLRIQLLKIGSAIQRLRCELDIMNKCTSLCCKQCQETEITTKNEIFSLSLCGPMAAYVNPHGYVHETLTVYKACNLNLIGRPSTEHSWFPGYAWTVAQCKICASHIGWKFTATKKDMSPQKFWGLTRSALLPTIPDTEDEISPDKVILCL


Biological target: T1, CRBN, Q96SW2
Assay: log2 fold change of degron read counts, EGFP-low vs EGFP+ sorted cells (limma voom), compound-induced degradation; higher = more compound-induced degradation of the degron-EGFP fusion; degrons are variants of IKZF1/3 zinc finger 2; compound dose not given here
Conditions: Jurkat, 18 h
[1] = compound: compound 19 (5-tert-butyl-thalidomide)
[2] = compound: compound 22 (5-morpholino-thalidomide)
[3] = compound: compound 33 (diphenyl IMiD analogue)
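Further: pooled lentiviral library of zinc finger degron-EGFP fusions in mCherry-positive Jurkat cells, FACS-sorted after compound exposure, with degron abundance counted by next-generation sequencing.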

Row | Sequence | log2 fold change of degron read counts [1] | log2 fold change of degron read counts [2] | log2 fold change of degron read counts [3] | log2 fold change of degron read counts (compound: thalidomide)
1 | FVCDVCGAGFTQKGNLLRHIKL [46F_47V_49D_50V_52G_53A_54G_55F_67L_, Q9UKT9] | -0.789 | 1.19 | -0.11 | 0.879
2 | FECDQCGALFTQKGNLLRHIKL [46F_47E_49D_50Q_52G_53A_54L_55F_67L_, Q9UKT9] | -3.05 | -3.86 | -3.38 | -2.52
3 | FDCNVCGAFFTQKGNLLRHIKL [46F_47D_49N_50V_52G_53A_54F_55F_67L_, Q9UKT9] | -2.06 | -2.22 | -1.25 | -1.25
4 | FRCEICGAHFTQKGNLLRHIKL [46F_47R_49E_50I_52G_53A_54H_55F_67L_, Q9UKT9] | -0.542 | -0.83 | 0.979 | 0.735
5 | LDCEICGFNCTQKGNLLRHIKL [46L_47D_49E_50I_52G_53F_54N_55C_67L_, Q9UKT9] | -1.97 | -2.54 | -2.01 | -1.74
6 | FACEVCGAAFTQKGNLLRHIKL [46F_47A_49E_50V_52G_53A_54A_55F_67L_, Q9UKT9] | 3.64 | 2.99 | 1.02 | 1.31
7 | FFCEVCGAAFTQKGNLLRHIKL [46F_47F_49E_50V_52G_53A_54A_55F_67L_, Q9UKT9] | 3.47 | 3.39 | 2.35 | 1.61
8 | FECEVCGAAFTQKGNLLRHIKL [46F_47E_49E_50V_52G_53A_54A_55F_67L_, Q9UKT9] | 2.56 | -0.651 | 1.75 | 2.51
9 | FLCEVCGAAFTQKGNLLRHIKL [46F_47L_49E_50V_52G_53A_54A_55F_67L_, Q9UKT9] | 1.91 | 0.166 | 1.52 | 1.55
10 | FFCPVCGAAFTQKGNLLRHIKL [46F_47F_49P_50V_52G_53A_54A_55F_67L_, Q9UKT9] | 2.88 | 2.91 | 2.41 | 1.09
11 | FVCEVCGAAFTQKGNLLRHIKL [46F_47V_49E_50V_52G_53A_54A_55F_67L_, Q9UKT9] | 1.64 | 3.28 | 2.3 | 3.36
12 | FICEVCGAAFTQKGNLLRHIKL [46F_47I_49E_50V_52G_53A_54A_55F_67L_, Q9UKT9] | 0.0772 | 3 | 2.31 | 3.04
13 | FRCEVCGAAFTQKGNLLRHIKL [46F_47R_49E_50V_52G_53A_54A_55F_67L_, Q9UKT9] | 2.61 | 2.62 | 2.86 | 2.62
14 | FICNVCGAQFTQKGNLLRHIKL [46F_47I_49N_50V_52G_53A_54Q_55F_67L_, Q9UKT9] | -1.95 | 0.393 | 2 | 0.761
15 | FWCEQCGAIFTQKGNLLRHIKL [46F_47W_49E_50Q_52G_53A_54I_55F_67L_, Q9UKT9] | -0.201 | 0.552 | 0.154 | -1.07
16 | FSCEVCGAIFTQKGNLLRHIKL [46F_47S_49E_50V_52G_53A_54I_55F_67L_, Q9UKT9] | 1.27 | 0.887 | 1.42 | 0.379
17 | FVCEVCGAIFTQKGNLLRHIKL [46F_47V_49E_50V_52G_53A_54I_55F_67L_, Q9UKT9] | -1.03 | -0.779 | 1.43 | 1.47
18 | FICEVCGAIFTQKGNLLRHIKL [46F_47I_49E_50V_52G_53A_54I_55F_67L_, Q9UKT9] | -1.14 | 0.0357 | 2.04 | 1.14
19 | FYCEVCGAIFTQKGNLLRHIKL [46F_47Y_49E_50V_52G_53A_54I_55F_67L_, Q9UKT9] | 2.89 | 3.45 | 2.43 | 0.38

Row | Sequence | log2 fold change of degron read counts [1] | log2 fold change of degron read counts [2] | log2 fold change of degron read counts [3] | log2 fold change of degron read counts (compound: thalidomide)
20 | FRCEVCGAIFTQKGNLLRHIKL [46F_47R_49E_50V_52G_53A_54I_55F_67L_, Q9UKT9] | -1.36 | -1.29 | 0.815 | 1.07
21 | FQCEVCGAIFTQKGNLLRHIKL [46F_47Q_49E_50V_52G_53A_54I_55F_67L_, Q9UKT9] | -1.13 | 3.07 | 2.65 | 3.7
22 | FCCSVCGHLFTQKGNLLRHIKL [46F_47C_49S_50V_52G_53H_54L_55F_67L_, Q9UKT9] | -2.25 | -2.38 | -2.22 | -2.25
23 | FRCEQCGAGFTQKGNLLRHIKL [46F_47R_49E_50Q_52G_53A_54G_55F_67L_, Q9UKT9] | -0.467 | -1.48 | 0.986 | -0.649
24 | FSCNVCGAEFTQKGNLLRHIKL [46F_47S_49N_50V_52G_53A_54E_55F_67L_, Q9UKT9] | -1.82 | -2 | -0.491 | -1.04
25 | FLCNQCGHTFTQKGNLLRHIKL [46F_47L_49N_50Q_52G_53H_54T_55F_67L_, Q9UKT9] | -2.86 | -3.5 | -3.07 | -2.79
26 | FICSVCGHTFTQKGNLLRHIKL [46F_47I_49S_50V_52G_53H_54T_55F_67L_, Q9UKT9] | -2.11 | -2.3 | -3.14 | -2.67
27 | FFCDICGATFTQKGNLLRHIKL [46F_47F_49D_50I_52G_53A_54T_55F_67L_, Q9UKT9] | 2.91 | 2.77 | 0.337 | -0.566
28 | FCCNVCGASFTQKGNLLRHIKL [46F_47C_49N_50V_52G_53A_54S_55F_67L_, Q9UKT9] | 0.743 | 0.454 | 0.99 | 0.32
29 | FQCEVCGASFTQKGNLLRHIKL [46F_47Q_49E_50V_52G_53A_54S_55F_67L_, Q9UKT9] | 2.49 | 2.89 | 2.13 | 3.53
30 | FVCEVCGASFTQKGNLLRHIKL [46F_47V_49E_50V_52G_53A_54S_55F_67L_, Q9UKT9] | 1.21 | 2.91 | 2.54 | 3.54
31 | FICEVCGASFTQKGNLLRHIKL [46F_47I_49E_50V_52G_53A_54S_55F_67L_, Q9UKT9] | 0.0302 | 2.88 | 2.44 | 2.95
32 | FQCEVCGADFTQKGNLLRHIKL [46F_47Q_49E_50V_52G_53A_54D_55F_67L_, Q9UKT9] | -0.53 | -0.0138 | 1.04 | 3.09
33 | FYCEVCGASFTQKGNLLRHIKL [46F_47Y_49E_50V_52G_53A_54S_55F_67L_, Q9UKT9] | 3.7 | 3.86 | 2.94 | 1.59
34 | FHCEVCGASFTQKGNLLRHIKL [46F_47H_49E_50V_52G_53A_54S_55F_67L_, Q9UKT9] | 2.93 | 2.64 | 1.35 | 0.198
35 | FMCEVCGASFTQKGNLLRHIKL [46F_47M_49E_50V_52G_53A_54S_55F_67L_, Q9UKT9] | 1.39 | 1.79 | 2.94 | 2.05
36 | FACEVCGASFTQKGNLLRHIKL [46F_47A_49E_50V_52G_53A_54S_55F_67L_, Q9UKT9] | 3.87 | 2.73 | 0.799 | 1.03
37 | FACNVCGASFTQKGNLLRHIKL [46F_47A_49N_50V_52G_53A_54S_55F_67L_, Q9UKT9] | 1.32 | 0.642 | -0.249 | -1.16
38 | FRCEVCGASFTQKGNLLRHIKL [46F_47R_49E_50V_52G_53A_54S_55F_67L_, Q9UKT9] | 2.07 | 1.56 | 2.15 | 2.07
